We go through four molecules from PubChem BioAssay AID382 (SGCOxCompounds, 2006).

Active and inactive are the calls of the source. The rule behind the calls is not given here.

Sequence of Dual specificity protein kinase CLK1 (Homo sapiens) (P49759 whole entry, looked up): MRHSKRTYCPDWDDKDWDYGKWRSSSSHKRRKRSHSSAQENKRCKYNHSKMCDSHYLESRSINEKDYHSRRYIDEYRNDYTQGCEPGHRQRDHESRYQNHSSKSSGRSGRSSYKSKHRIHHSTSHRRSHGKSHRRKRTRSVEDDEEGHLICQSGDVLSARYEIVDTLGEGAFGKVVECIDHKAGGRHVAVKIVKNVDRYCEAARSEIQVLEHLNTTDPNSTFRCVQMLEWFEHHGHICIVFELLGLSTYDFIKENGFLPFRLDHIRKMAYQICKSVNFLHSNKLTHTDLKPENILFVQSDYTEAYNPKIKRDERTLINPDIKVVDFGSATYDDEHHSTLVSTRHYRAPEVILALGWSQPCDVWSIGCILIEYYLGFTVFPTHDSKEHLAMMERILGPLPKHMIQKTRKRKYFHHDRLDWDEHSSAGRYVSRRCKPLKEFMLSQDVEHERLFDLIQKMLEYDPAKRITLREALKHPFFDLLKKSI

This test concerns the target Dual specificity protein kinase CLK1 (Homo sapiens) (UniProt P49759). The test is described as follows: CLK1 binders by thermal stabilization, biophysical, recombinant human kinase, DSF (AID 382). To be noted: at 10 µM, protein 2 µM, buffer 10 mM HEPES, NaCl 150 mM, active compounds read high.
On to `CCn1cnc2c(Nc3cccc(Cl)c3)nc(N[C@@H]3CCCC[C@@H]3N)nc21`, for which the Tm shift was 6.54 Celsius (active).

For the molecule `COc1ccc2c(c1)/C(=C/c1cnc[nH]1)C(=O)N2`, the Tm shift was 3.63 Celsius (active).

Take `O=C1NC(=O)c2c1c1c3ccccc3n3c1c1c2c2ccccc2n1[C@@H]1CCC3O1`: the Tm shift is 6.44 Celsius (active).

Regarding `O=C1Nc2ccccc2/C1=C\c1cnc[nH]1`, the Tm shift is 3.76 Celsius (active).
